Consider 40 compounds from ChEMBL document CHEMBL3988442, “University of Dundee, Small-Polar-MMV Screening Library” (2021).

In the experiment the target is T1, Aspartate--tRNA(Asp/Asn) ligase (Mycobacterium tuberculosis (strain ATCC 25618 / H37Rv)) (UniProt P9WFW3).
T1 sequence (whole entry): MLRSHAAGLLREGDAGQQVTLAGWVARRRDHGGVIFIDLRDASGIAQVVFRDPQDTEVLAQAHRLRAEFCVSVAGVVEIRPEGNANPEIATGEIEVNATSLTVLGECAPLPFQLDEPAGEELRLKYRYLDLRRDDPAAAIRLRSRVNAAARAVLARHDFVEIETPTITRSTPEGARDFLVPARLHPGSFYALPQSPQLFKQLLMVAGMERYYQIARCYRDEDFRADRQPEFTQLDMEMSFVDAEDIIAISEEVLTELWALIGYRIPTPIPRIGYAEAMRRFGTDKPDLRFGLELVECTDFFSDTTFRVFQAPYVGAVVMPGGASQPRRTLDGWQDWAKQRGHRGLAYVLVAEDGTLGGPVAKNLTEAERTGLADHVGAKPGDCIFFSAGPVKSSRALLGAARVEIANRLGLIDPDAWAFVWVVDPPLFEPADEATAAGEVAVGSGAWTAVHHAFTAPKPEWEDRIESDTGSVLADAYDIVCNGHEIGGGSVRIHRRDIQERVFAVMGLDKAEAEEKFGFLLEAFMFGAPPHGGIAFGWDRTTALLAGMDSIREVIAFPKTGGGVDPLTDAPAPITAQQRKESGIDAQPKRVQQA
In words: Assay for Asp RNA synthetase-1 from Mycobacterium tuberculosis. The class given is functional. More on the design: scale not given: in the data most compounds retested in dose-response had high values. The following applies: 30 µM.
As for `CCc1nc(CN2CCCC(NCc3cnn(C(C)(C)C)c3)C2)no1` (stereo not given), the Percent Effect was -3.23%. For the compound `CNC(=O)c1nc2c(s1)CCN(C(=O)Cc1ccc(OC)cc1)CC2`, the Percent Effect turned out to be 0.107%. With `CCC(CC)C(=O)N1CCC2(C1)CN(c1ccccc1)C(=O)CN2C` (stereo not given), the Percent Effect is -4.01%. For the compound `CCC1CN(C(=O)c2ccc(=O)[nH]c2)CCC(=O)N1Cc1ccccc1` (stereo not given), the Percent Effect was -4.62%. Regarding `CCOc1cc(CN(C)CCOC)ccc1OC(F)F`, the Percent Effect was -3.33%.

On to `O=C(c1ccc(-n2cccn2)nc1)N1CCCN(c2cccnn2)CC1`, for which the Percent Effect was -4.61%. For the compound `c1ccc(-c2cnc(CNC3CCCN(c4cccnn4)C3)o2)cc1` (stereo not given), the Percent Effect is -3.48%. As to `CC(=O)NCC(=O)N1CCOC2(CCCN(c3cccnc3)C2)C1` (stereo not given), the Percent Effect turned out to be 1.34%. In the case of `CC(C)NC(=O)[C@@H](NC(=O)N1CCN(c2ccc(Cl)cc2)CC1)C(C)C`, the Percent Effect is -2.11%. On to `CC(C)C(NC(=O)NCC1(CO)CC1)c1nnc2n1CCC2` (stereo not given), for which the Percent Effect was -3.28%. With `COc1ccc2cc(C(=O)N3CCCCC3CC(N)=O)[nH]c2c1` (stereo not given), the Percent Effect is -1.12%. On to `Cc1cc(C)n(CC2CN(CC(=O)NC3CCCC3)CCO2)n1` (stereo not given), for which the Percent Effect came to 0.91%. `O=C(NCCO)Nc1cccc(Cl)c1SC(F)F`: the Percent Effect turned out to be 0.334%. For `COCC(=O)N1Cc2cn(C)nc2C(COc2cccnc2)C1` (stereo not given), the Percent Effect is 0.598%. `NC(=O)C1CCN(C(=O)c2cccc(OCc3cscn3)c2)CC1`: the Percent Effect is -1.48%.

As for `Cc1ccc(C)c(NC(=O)N(C)Cc2cnn(C)c2)c1`, the Percent Effect was -1.13%. Take `Cn1ncc2c(=O)[nH]c(CN3CCCC3CC3CCCCC3)nc21` (stereo not given): the Percent Effect is -3.06%. On to `c1cncc(-c2ccc3c(c2)C2(CC3)CCN(c3nncs3)CC2)c1`, for which the Percent Effect was found to be 1.44%.

Take `CC(C)c1cc(NC(=O)CN2CCC(N3CCCCC3)CC2)on1`: the Percent Effect amounted to 0.301%. On to `COCC1CCN(C(=O)c2cccc(S(=O)(=O)NC3CCCC3)c2)C1` (stereo not given), for which the Percent Effect was -0.437%. Take `Cc1nn(C)c(Cl)c1C1CCCN1C(=O)c1cc[nH]n1` (stereo not given): the Percent Effect is 3.04%. Next, `COc1c(CNCCNC(=O)c2ccco2)c(C)nn1C`: -2.68%; `CCc1nc(CN2CCCC(NCc3ccc(C(N)=O)cc3)C2)no1` (stereo not given): -2.68%.

Take `Cc1nc[nH]c1CN1CCN(C(=O)CCC(F)(F)F)[C@H]2CS(=O)(=O)C[C@H]21`: the Percent Effect is -2.31%.

`CCN1C[C@H]2CCN(C(=O)NC3CCCC3)CC[C@H]2S1(=O)=O`: the Percent Effect was -0.232%. Next, `c1ccc(CN2CCN(Cc3cscn3)CC2)cc1`: -2.48%; `Cn1cc(NC(=O)Cn2c(CS(C)(=O)=O)nc3ccccc32)cn1`: -0.299%. The same measure for `CC(C)c1nc(C2CCCN2Cc2ccn(C)c(=O)c2)no1` (stereo not given): 3.39%; for `Cn1cc(C(=O)CC2CCCN2C(=O)c2n[nH]c3ccccc23)cn1` (stereo not given): -3.71%; for `Cc1nc[nH]c1CN1CCN(C(=O)c2cccs2)[C@H]2CS(=O)(=O)C[C@H]21`: -4.62%.

For `COc1cc(CNCc2c(C)nn(C)c2N(C)C)ccn1`, the Percent Effect was determined as 3.75%.

In the case of `CC(C)N(C)C(=O)C1=NOC2(CCN(C(=O)c3ccncc3)C2)C1` (stereo not given), the Percent Effect was -1.05%.

Take `COc1ccc(-c2nccnc2C2CCN(C(C)=O)CC2)cc1`: the Percent Effect amounted to 0.0149%.

As to `CC(CN1CCN(C)CC1)NC(=O)c1cc(Cl)c2c(c1)OCO2` (stereo not given), the Percent Effect stood at 3.29%. Take `CC(C)C(=O)N1CCN(Cc2cc(-c3ccncc3)nn2C)CC1`: the Percent Effect was determined as 0.491%. Next, `NC(=O)COc1ccc(CNCc2ccc(F)cc2F)cc1`: -4.09%; `CCCc1nc(C(=O)N2CCCn3nc(CCC(=O)O)cc3C2)cs1`: -2.6%. Consider `COc1c(C2CCCN2C(=O)c2cncnc2C)c(C)nn1C` (stereo not given), for which the Percent Effect was determined as 4.44%. The same measure for `Cc1ncccc1NC(=O)[C@H]1C[C@@H]2CCN(Cc3nccs3)C[C@@H]2O1`: -3.35%; for `Cc1cccc(CN2CCC3(CCCN(C(=O)c4ccsc4)C3)C2=O)n1` (stereo not given): -2.4%.
